Assay outcomes from PubChem BioAssay.
Rows were chosen to be rich in hits. Some 12% of all compounds tested hit in one or more screens of this group.
PLK1 PBD inh – inhibitors of human PLK1 polo-box domain binding. P53350. Plk1 PBD binding of FITC phosphopeptide, fluorescence polarization. Potency, µM, for inactives: max response, negative = inhibition, actives largely listed as inhibitors. actives 2.8% (n = 360,000). AID 720504; note: series mostly up to about 57 µM; nearly all actives have a fitted effect of over 65% in size
Target sequence (P53350 whole entry, looked up, the tested form may be a part): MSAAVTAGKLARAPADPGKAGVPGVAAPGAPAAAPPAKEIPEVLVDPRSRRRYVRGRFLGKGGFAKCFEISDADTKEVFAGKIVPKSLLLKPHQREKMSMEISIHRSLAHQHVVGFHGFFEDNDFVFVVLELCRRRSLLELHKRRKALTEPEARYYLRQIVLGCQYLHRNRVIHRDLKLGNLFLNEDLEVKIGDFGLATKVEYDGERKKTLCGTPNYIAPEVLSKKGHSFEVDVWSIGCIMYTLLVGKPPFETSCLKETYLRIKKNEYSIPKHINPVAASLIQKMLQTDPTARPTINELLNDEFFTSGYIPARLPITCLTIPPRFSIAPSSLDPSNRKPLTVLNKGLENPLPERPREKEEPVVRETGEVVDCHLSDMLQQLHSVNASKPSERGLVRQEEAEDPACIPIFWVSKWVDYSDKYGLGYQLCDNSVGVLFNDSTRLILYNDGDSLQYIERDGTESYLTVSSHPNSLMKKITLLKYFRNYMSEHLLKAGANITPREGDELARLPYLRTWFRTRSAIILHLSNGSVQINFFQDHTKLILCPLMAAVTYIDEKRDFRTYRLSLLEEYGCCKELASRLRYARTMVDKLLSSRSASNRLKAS
RORgamma inh – blocks mouse ROR gamma transcriptional activity | P51450 | Drosophila S2 Gal4-RORgamma UAS-luciferase reporter, 20 h | Potency, µM (series often up to 53.6 µM), without a hit: at the top dose activity change, negative = inhibition, most hits filed as inhibitors | actives 5.4% (n = 310,000); note: nearly all actives have a fitted effect of over 60% in size
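Drosophila S2 cells stably expressing Gal4-DBD/mouse RORγ fusion under metallothionein promoter plus UAS-luciferase; compound 1 h, then 700 uM CuSO4 induction for 20 h at ambient temperature; inhibition read as reduced luminescence.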
VP16 counter – Gal4-VP16 reporter inhibition counter-screen. Drosophila S2 Gal4-VP16 UAS-luciferase, luminescence, 20 h. Potency, µM (titrated, usually from 53.6 µM), for inactives: at the highest dose activity, negative = inhibition, actives largely listed as inhibitors. actives 3.5% (n = 310,000);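 note: Gal4-VP16 expression switched on by copper sulfate through the metallothionein promoter; nearly all actives have a fitted effect of over 50% in size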
Sfp PPTase inh – Sfp phosphopantetheinyl transferase inhibition; actives 3.5% (n = 310,000); Potency, µM, inactives show largest response in the series, negative = inhibition, hits mostly inhibitors; Biochemical Sfp PPTase activity, qHTS; Q9F4F7;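 note: the enzyme is Sfp with the accession as filed and its product quenches rhodamine fluorescence; 0% = enzyme reaction without inhibitor and -100% = no enzyme wells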
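Buffer: 50 mM Hepes-Na pH 7.6, 10 mM MgCl2, 0.01% Nonidet P-40, 0.01% BSA. Enzyme 15 nM, pre-exposed to compound 15 min; substrates then added and fluorescence change tracked over 30 min.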
ALDH1A1 inh – blocks purified human ALDH1A1 activity. P00352. Purified ALDH1A1, NADH fluorescence, propionaldehyde substrate. Potency, µM (doses to about 75.3 µM), for the others: at the highest dose activity, negative = inhibition, usual class: inhibitors. actives 7.3% (n = 220,000). AID 1030; active = well fitted inhibition curve with a large enough effect, not every such curve was filed as active; inconclusive = small, poorly fitted or top-dose-only effect, or another doubt; inactive = no such curve, though single readings can be large or run the other way;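 note: plate controls were no enzyme wells and a reference inhibitor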
Numbers without * were called inactive; [ ] = dose if it differs, or a comment. Unless noted, calls come from the whole dose curve; as a rule, active = well fitted curve in the direction sought with a large enough effect; inconclusive = small, poorly fitted or top-dose-only effect, or another doubt; inactive = no such curve, though single readings can be large; an effect the other way counts as inactive or inconclusive. Unless noted, % is set by controls: 0 for no effect and ±100 for the full control effect; potency is the fitted concentration of half-maximal effect.

For CCN(CC)c1ccc(NC(=O)Nc2cccc(C(C)=O)c2)cc1 the results were PLK1 PBD inh -10%, RORgamma inh 7.9µM*, VP16 counter inconclusive, Sfp PPTase inh -26% and ALDH1A1 inh inconclusive.
Screening CC(C)N1C(=O)CC2(CC[N+](C)(CCOC(=O)C(c3ccccc3)c3ccccc3)CC2)C1=O (stereo not drawn) returned PLK1 PBD inh 0%, RORgamma inh 2%, VP16 counter -5%, Sfp PPTase inh inconclusive and ALDH1A1 inh 25µM*.
For COCC(=O)NC1CCN(CC(=O)Nc2ccc(OC)cc2[N+](=O)[O-])CC1 the results were PLK1 PBD inh 0%, RORgamma inh -13%, VP16 counter -2%, Sfp PPTase inh -4% and ALDH1A1 inh 13µM*.
CC/C(=C/c1sc2ccccc2[n+]1CC)SC was read as PLK1 PBD inh -9%, RORgamma inh -8%, VP16 counter 0%, Sfp PPTase inh -3% and ALDH1A1 inh -14%.
For CCCCNC(=S)NNC(=O)c1cccnc1 the results were PLK1 PBD inh 1%, RORgamma inh inconclusive, VP16 counter 11µM*, Sfp PPTase inh 0% and ALDH1A1 inh 5%.
`O=C(Cn1c(NCCCO)nc2ccccc21)c1cccc(Br)c1` gave PLK1 PBD inh -2%, RORgamma inh 8%, VP16 counter -8%, Sfp PPTase inh -11% and ALDH1A1 inh 28µM*.
For COc1cccc(CN(C)C(=O)c2ccc(Cl)c(S(=O)(=O)N3CCCCCC3)c2)c1OC the results were PLK1 PBD inh -7%.
`Cc1ccc(N2C(=O)C3ON(c4ccccc4)C(c4ccncc4)C3C2=O)cc1` (stereo not drawn) gave PLK1 PBD inh -10%, RORgamma inh -5%, VP16 counter -8%, Sfp PPTase inh -8% and ALDH1A1 inh 2.5µM*.
`Cc1ccc(N2NC(=O)/C(=C/c3ccc(-c4ccc(Cl)c(C(=O)O)c4)o3)C2=O)cc1C` gave PLK1 PBD inh inconclusive, RORgamma inh 22%, VP16 counter 0%, Sfp PPTase inh 11% and ALDH1A1 inh inconclusive.
Cc1onc(-c2ccccc2Cl)c1C(=O)N/N=C(\N)COc1ccc(Cl)cc1 was read as PLK1 PBD inh 4%, RORgamma inh 0.45µM*, VP16 counter 1µM*, Sfp PPTase inh 14% and ALDH1A1 inh -2%.
For Nc1ncn([C@H]2O[C@@H](CO)[C@@H](O)[C@@H]2O)c(=O)n1 the results were RORgamma inh 28%[16.9 µM], VP16 counter -13%[17 µM], Sfp PPTase inh 11% and ALDH1A1 inh -3%[20.9 µM].
Screening c1ccc(CC2CCN(C3=Nc4cccc5cccc3c45)CC2)cc1 returned PLK1 PBD inh -4%, RORgamma inh inconclusive, VP16 counter 7.1µM*, Sfp PPTase inh inconclusive and ALDH1A1 inh 14µM*.
Screening NC(=S)C1COc2ccccc2O1 (stereo not drawn) returned PLK1 PBD inh inconclusive, RORgamma inh 13µM*, VP16 counter -29% and Sfp PPTase inh -15%.
`CCOC(=O)[C@]12CCC=C1N(Cc1ccc3c(c1)OCO3)C(=O)[C@H](CC(=O)N1CCC(c3ccccc3)CC1)C2` gave PLK1 PBD inh 2%.
COc1ccc(COC(=O)N/N=C2/C[C@@H](O)[C@@H](O)[C@@H]3[C@H]4C(=O)N(c5ccc(F)cc5F)C(=O)[C@@H]4CC[C@H]23)cc1 was read as RORgamma inh -3%[10 µM], VP16 counter -5%[10 µM], Sfp PPTase inh 13% and ALDH1A1 inh -3%[13.5 µM].
For CC(=O)/C=C1/C(=O)Nc2ccccc21 the results were PLK1 PBD inh 21µM*, RORgamma inh 3.5µM*, VP16 counter 7.1µM*, Sfp PPTase inh 50µM* and ALDH1A1 inh 3.2µM*.
Screening Cc1ccc(C(=O)CC2(O)C(=O)N(C)c3ccccc32)s1 (stereo not drawn) returned PLK1 PBD inh -2%, RORgamma inh 32%, VP16 counter 3%, Sfp PPTase inh inconclusive and ALDH1A1 inh 2%.
For CC(=O)c1cccc(NC(=O)c2ccc(-c3ccccc3[N+](=O)[O-])o2)c1 the results were PLK1 PBD inh 1%, RORgamma inh inconclusive, VP16 counter 7.1µM*, Sfp PPTase inh -69% and ALDH1A1 inh inconclusive.
Screening O=c1[nH]c(/C=C/c2cccc3ccccc23)nc2ccccc12 returned PLK1 PBD inh -1%, RORgamma inh 25%, VP16 counter 8%, Sfp PPTase inh -16% and ALDH1A1 inh -7%.
